PubChem BioAssay (NCATS)
Results filed as inconclusive are left out. The source made the active and inactive calls. Unless noted, the rule behind the calls is not given here.

Tests used:
[1] = qHTS profiling for inhibitors of Plasmodium falciparum (3D7) proliferation (AID 743322);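 note: infected erythrocytes exposed to compound for 72 h before lysis; 100% = DMSO vehicle wells and 0% = 0.29 µM artemisinin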; conditions: P. falciparum 3D7 proliferation; at 28.7 µM (top of the series)
In short: (§1)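 Erythrocytes infected with P. falciparum (0.3% parasitemia, 2.5% hematocrit) incubated with compounds 72 h at 37 C, 5% CO2. Lysis with saponin/Triton buffer containing SYBR Green I, overnight at room temperature in the dark; DNA fluorescence (485/535 nm) normalised to 0.29 uM artemisinin and DMSO.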

[2] = qHTS profiling for inhibitors of Plasmodium falciparum (HB3) proliferation (AID 743324; active = well fitted curve in the direction sought with a large enough effect; an effect the other way counts as inactive or inconclusive;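 note: 100% = DMSO vehicle wells and 0% = artemisinin-treated control wells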); conditions: Plasmodium falciparum HB3 blood-stage proliferation; at 28.7 µM (top of the series)
In short: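 P. falciparum HB3 grown in erythrocytes (0.3% parasitemia, 2.5% hematocrit final) with compound for 72 h at 37 C, 5% CO2. Parasite DNA detected by SYBR Green after saponin/triton lysis overnight; normalized to 0.29 uM artemisinin and DMSO.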

[3] = qHTS profiling of the MIPE4 collection as inhibitors of Plasmodium falciparum (3D7) proliferation (AID 743344);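 note: scaled between DMSO vehicle wells and 0.29 µM artemisinin as full inhibition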; conditions: P. falciparum 3D7 in erythrocytes, SYBR Green DNA fluorescence, 72 h; at 28.5 µM (top of the series) unless noted
In short: as §1

[4] = qHTS profiling of the MIPE4 collection as inhibitors of Plasmodium falciparum (DD2) proliferation (AID 743345); conditions: P. falciparum Dd2 in erythrocytes, SYBR Green DNA, 72 h; at 28.5 µM (top of the series) unless noted
In short: as §1

[5] = qHTS profiling of the MIPE4 collection as inhibitors of Plasmodium falciparum (DD2) proliferation (Rep 2) (AID 743346); conditions: P. falciparum Dd2 in erythrocytes, SYBR Green DNA, 72 h; at 28.5 µM (top of the series) unless noted
In short: as §1

[6] = qHTS profiling of the MIPE4 collection as inhibitors of Plasmodium falciparum (HB3) proliferation (AID 743347);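 note: plate controls were DMSO vehicle wells for no effect and artemisinin wells for full effect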; conditions: P. falciparum HB3 in erythrocytes, SYBR Green DNA, 72 h; at 28.5 µM (top of the series) unless noted
In short: as §1

[7] = High-throughput drug toxicity screening in the BPDCN cell line Gen2.2 (AID 1224824); conditions: Gen2.2 BPDCN cells; at 45.8 µM (top of the series) unless noted;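 note: cells exposed to compounds for 48 h before reading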
In short: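 CellTiter-Glo luminescence after 48 h compound exposure of Gen2.2 cells; percent activity set with DMSO as 100% and bortezomib (9.2 uM final) as 0%. Cells seeded at 500 per well, RPMI + 10% FBS, 37 °C.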

[8] = High-throughput drug toxicity screening in the BPDCN cell line Cal-1 (AID 1224825); conditions: Cal-1 BPDCN cell viability, qHTS; at 45.8 µM (top of the series) unless noted
In short: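 Exponentially growing Cal-1 cells, 500 per well in phenol red-free RPMI with 10% FBS, were exposed to compounds for 48 h at 37 °C, 5% CO2. Viability was read by CellTiter-Glo luminescence and normalised to DMSO (100%) and 9.2 uM bortezomib (0%).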

[9] = qHTS assay for measurement of the activity of small molecule inhibitors on Zika virus induced Caspase-3 activity in human iPSC derived neural progenitor cells (hNPCs) (AID 1224857; active = well fitted curve in the direction sought with a large enough effect; an effect the other way counts as inactive or inconclusive; note: nearly all actives have a fitted effect of over 65% in size; note: potency is the fitted concentration of half-maximal effect)
In short: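 Values are percent inhibition of virus-induced caspase-3/7 signal, scaled between uninfected cells and ZIKV-infected cells. Infection used 2 FFU/cell for 6 h after 1 h compound exposure.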

[10] = qHTS profiling for inhibitors of Plasmodium falciparum (DD2) proliferation (AID 743323); conditions: lower = more inhibition; at 28.7 µM (top of the series)
In short: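 1536-well qHTS; infected RBCs 0.3% parasitemia/2.5% Hct final; cpd 72 h 37 C 5% CO2; lysis buffer + SYBR Green I, o/n RT dark; FI 485/535; norm. to 0.29 uM artemisinin and DMSO, plate-stack corrected.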

SMILES | remaining parasite growth % (stronger effect = lower value) [1] | remaining proliferation (% of control), lower = more inhibition [2] | parasite growth, % of DMSO control [3] | parasite growth remaining, % of DMSO control (lower = more inhibition) [4] | parasite growth, % of control (lower = inhibition) [5] | growth, % of control [6] | cell viability, % of control (lower = more cytotoxic) [7] | viability (% of control) [8] | Potency [9] | activity, percent of control [10]
O=C1C(Cl)=C(NCCN2CCOCC2)C(=O)c2ncccc21 | 34.6% | 26.6% | 15.2% | 18% | 16% | 10.3% | 2.36% | 0.784% | 2350 nM (active) | –
CCOC(CN1C(=O)[C@](CC(=O)Nc2ccc(C)cc2)(NC(=O)Nc2ccc(C)cc2)c2ccccc21)OCC | 4.05% | 10.1% | 14% | 38.2% | – | 15.7% | 45.2% | 46.4% | inactive | –
CC[C@H]1OC(=O)[C@H](C)[C@@H](O[C@H]2C[C@@](C)(OC)[C@@H](O)[C@H](C)O2)[C@H](C)[C@@H](O[C@@H]2O[C@H](C)C[C@H](N(C)C)[C@@H]2O)[C@](C)(O)C[C@@H](C)CN(C)[C@H](C)[C@@H](O)[C@]1(C)O | 11.3% | 31.5% | 33.2% | 24.6% | 14% | 59% | 184% | 120% | inactive | –
CC(C)(C)c1cc(C(=O)O)c(NC(=O)Nc2ccc3[nH]ncc3c2)s1 | 97% | 70.8% | 74.4% | 93.1% | 81.5% | 69.6% | 134% | 110% | inactive | 95.5%
O=C1NC(=O)C(=Cc2ccc3c(c2)OC(F)(F)O3)S1 | – | – | 86.7% | 95.4% | 126% | 125% | 54.2% | 83% | inactive | –
O=C(Nc1cc(Cl)cc2c1[nH]c1cnccc12)c1cccnc1 | -0.264% | 0.746% | 5.73% | 15.5% | 10.7% | 3.51% | 67.6% | 97.7% | inactive | –
Cc1cc(OCCCc2c(C(=O)O)n(Cc3cccnc3)c3c(-c4c(COc5ccc(N6CCN([S+](C)(=O)[O-])CC6)cc5)nn(C)c4C)cccc23)cc(C)c1Cl | – | – | 6.87% | 8.65% | 16% | 5.16% | 62.9% | 96.7% | inactive | –
CCS(=O)(=O)N1CC(CC#N)(n2cc(-c3ncnc4[nH]ccc34)cn2)C1 | – | – | – | – | – | – | 134% | 17.5% | – | –
NC(CO)(CO)CCc1ccc(Sc2cccc(OCc3ccccc3)c2)cc1Cl | -0.423% | -1.39% | 4.87% | 8.96% | 15.3% | 6.89% | 7.64% | 5.26% | inactive | 1.55%
CNC(=O)c1ccccc1Sc1ccc2c(C=Cc3ccccn3)n[nH]c2c1 | – | – | – | – | – | – | 311% | 28.2% | – | –
COc1cc(Nc2ncc(F)c(Nc3ccc4c(n3)NC(=O)C(C)(C)O4)n2)cc(OC)c1OC | 83% | 58.2% | 5.27% | 7% | 6.47% | 2.09% | 53.6% | 58.1% | inactive | –
COc1ccc(C2CC(c3ccccc3)=NN2c2ccc(S(N)(=O)=O)cc2)cc1 (stereo unspecified) | 23.3% | 19.1% | 50.4% | 99.9% | 46.5% | 66% | 76.6% | 27.3% | inactive | –
O=C(O)c1ccc(-c2cc3cccnc3c(-c3ccc4nonc4c3)n2)cc1 | 98.1% | 93.9% | 15.8% | 53.9% | 37.1% | 3.01% | 30.2% | 18.7% | inactive | –
O=c1ccn([C@@H]2O[C@H](CO)[C@H](O)[C@H]2O)c(=O)[nH]1 | – | – | 92.2% | 90.5% | 99.5% | 107% | 90% | 112% | inactive | –
OC[C@H]1O[C@@H](n2cnc3c2NC=NC[C@@H]3O)C[C@H]1O | 97.1% | 99.7% | 81.4% | 92.5% | 146% | 97.8% | 188% | 109% | inactive | –
CO[C@H]1C[C@@H]2CC[C@@H](C)[C@@](O)(O2)C(=O)C(=O)N2CCCC[C@@H]2C(=O)O[C@H]([C@@H](C)C[C@@H]2CC[C@H](O)[C@H](OC)C2)CC(=O)[C@H](C)C=C(C)[C@@H](O)[C@@H](OC)C(=O)[C@H](C)C[C@H](C)C=CC=CC=C1C | – | – | 5.33% | 9.31% | 7.75% | 6.63% | 5.13% | 2.54% | inactive | –
Cc1[nH]c(C=C2C(=O)Nc3ccc(S(=O)(=O)Cc4c(Cl)cccc4Cl)cc32)c(C)c1C(=O)N1CCC[C@H]1CN1CCCC1 | – | – | 6.34% | 8.07% | 12% | 5.52% | 6.62% | 2.43% | inactive | –
CON=C(C(=O)N[C@@H]1C(=O)N2C(C(=O)OCOC(=O)C(C)(C)C)=C(C=Cc3scnc3C)CS[C@H]12)c1csc(N)n1 | – | – | 60.4% | 96% | 73% | 84.9% | 90.5% | 115% | inactive | –
COc1cc(NC(=O)c2ccc(-c3ccc(Cl)cc3)o2)cc(OC)c1 | – | – | 97.8% | 97.8% | 99.4% | 94.4% | 9.04% | 6.59% | inactive | –
NC[C@@H]1O[C@@H](O[C@H]2[C@@H](O)[C@H](O[C@@H]3[C@@H](O)[C@@H](N)C[C@H](N)[C@H]3O[C@H]3O[C@H](CN)[C@@H](O)[C@@H](O)[C@H]3N)O[C@H]2CO)[C@H](N)[C@@H](O)[C@@H]1O | – | – | 88% | 92.7% | 90% | 99.6% | 134% | 147% | inactive | –
